How the values were obtained:
[1] = molecular target: Protein kinase C gamma type (Homo sapiens) (UniProt P05129); settings: at 1 µM;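 note: each value is an averaged percent inhibition of the enzyme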
[2] = molecular target: T1, Protein kinase C iota type (Homo sapiens) (UniProt P41743); settings: at 0.1 µM
T1 sequence (whole entry): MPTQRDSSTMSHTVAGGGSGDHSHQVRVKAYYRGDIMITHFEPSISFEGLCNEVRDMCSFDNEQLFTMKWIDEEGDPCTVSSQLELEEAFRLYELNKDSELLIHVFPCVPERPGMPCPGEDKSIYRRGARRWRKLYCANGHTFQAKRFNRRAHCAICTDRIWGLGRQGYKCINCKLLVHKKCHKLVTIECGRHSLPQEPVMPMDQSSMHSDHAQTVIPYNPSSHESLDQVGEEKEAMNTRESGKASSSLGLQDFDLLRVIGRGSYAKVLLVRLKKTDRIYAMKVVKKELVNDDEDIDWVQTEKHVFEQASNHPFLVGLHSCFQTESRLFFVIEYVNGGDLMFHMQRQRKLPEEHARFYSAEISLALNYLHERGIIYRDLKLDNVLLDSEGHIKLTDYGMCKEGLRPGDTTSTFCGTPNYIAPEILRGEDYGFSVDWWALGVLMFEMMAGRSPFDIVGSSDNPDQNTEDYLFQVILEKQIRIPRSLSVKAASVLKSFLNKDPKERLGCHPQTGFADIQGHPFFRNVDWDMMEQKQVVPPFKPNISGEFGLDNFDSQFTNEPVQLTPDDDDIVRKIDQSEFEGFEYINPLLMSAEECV

[3] = molecular target: T1, Protein kinase C iota type (Homo sapiens); settings: at 1 µM
[4] = molecular target: Protein kinase C theta type (Homo sapiens) (UniProt Q04759); settings: at 0.1 µM
Chain of Protein kinase C theta type (Homo sapiens) (Q04759 whole entry, looked up): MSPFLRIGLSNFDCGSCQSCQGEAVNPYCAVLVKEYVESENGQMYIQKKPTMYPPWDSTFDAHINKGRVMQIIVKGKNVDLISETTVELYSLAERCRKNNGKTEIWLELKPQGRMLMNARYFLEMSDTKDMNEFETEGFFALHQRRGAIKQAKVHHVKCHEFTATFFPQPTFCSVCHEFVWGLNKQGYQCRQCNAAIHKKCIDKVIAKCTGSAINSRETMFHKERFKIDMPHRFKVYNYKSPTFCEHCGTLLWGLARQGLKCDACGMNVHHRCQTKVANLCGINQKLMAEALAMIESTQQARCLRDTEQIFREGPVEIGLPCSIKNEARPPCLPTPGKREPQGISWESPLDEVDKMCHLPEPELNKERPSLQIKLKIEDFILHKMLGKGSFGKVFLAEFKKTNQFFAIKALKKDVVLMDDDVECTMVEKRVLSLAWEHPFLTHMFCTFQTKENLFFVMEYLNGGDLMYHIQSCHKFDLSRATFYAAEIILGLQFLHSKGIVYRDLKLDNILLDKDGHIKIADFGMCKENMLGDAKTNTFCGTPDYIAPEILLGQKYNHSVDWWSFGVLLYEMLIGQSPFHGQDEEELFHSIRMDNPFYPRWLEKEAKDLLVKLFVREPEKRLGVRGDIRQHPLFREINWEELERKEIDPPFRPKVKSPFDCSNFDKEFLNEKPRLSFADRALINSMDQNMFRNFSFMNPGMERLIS

[5] = molecular target: Protein kinase C theta type (Homo sapiens) (UniProt Q04759); settings: at 1 µM
[6] = molecular target: Protein kinase C beta type (Homo sapiens) (UniProt P05771); settings: at 0.1 µM
Chain of Protein kinase C beta type (Homo sapiens) (P05771 2-671 limits assumed): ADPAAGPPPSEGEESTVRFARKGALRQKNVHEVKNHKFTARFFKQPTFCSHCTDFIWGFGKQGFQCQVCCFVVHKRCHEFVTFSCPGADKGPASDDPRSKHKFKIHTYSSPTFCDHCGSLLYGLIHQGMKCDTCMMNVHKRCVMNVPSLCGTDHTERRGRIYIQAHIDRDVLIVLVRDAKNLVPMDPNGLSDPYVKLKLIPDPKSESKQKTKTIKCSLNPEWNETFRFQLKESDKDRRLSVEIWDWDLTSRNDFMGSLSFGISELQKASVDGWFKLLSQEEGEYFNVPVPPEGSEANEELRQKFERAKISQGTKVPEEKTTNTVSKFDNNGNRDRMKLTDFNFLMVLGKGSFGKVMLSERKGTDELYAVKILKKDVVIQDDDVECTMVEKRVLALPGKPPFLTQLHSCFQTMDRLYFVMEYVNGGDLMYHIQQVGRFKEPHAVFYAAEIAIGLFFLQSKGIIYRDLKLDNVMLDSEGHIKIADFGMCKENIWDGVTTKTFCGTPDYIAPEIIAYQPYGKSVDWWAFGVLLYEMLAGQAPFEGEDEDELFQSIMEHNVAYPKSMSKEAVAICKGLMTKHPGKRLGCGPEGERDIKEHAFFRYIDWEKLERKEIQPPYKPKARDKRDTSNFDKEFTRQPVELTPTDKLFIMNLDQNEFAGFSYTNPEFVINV

[7] = molecular target: Protein kinase C beta type (Homo sapiens) (UniProt P05771); settings: at 1 µM
[8] = molecular target: T2, Serine/threonine-protein kinase D1 (Homo sapiens) (UniProt Q15139); settings: at 0.1 µM
T2 sequence (whole entry): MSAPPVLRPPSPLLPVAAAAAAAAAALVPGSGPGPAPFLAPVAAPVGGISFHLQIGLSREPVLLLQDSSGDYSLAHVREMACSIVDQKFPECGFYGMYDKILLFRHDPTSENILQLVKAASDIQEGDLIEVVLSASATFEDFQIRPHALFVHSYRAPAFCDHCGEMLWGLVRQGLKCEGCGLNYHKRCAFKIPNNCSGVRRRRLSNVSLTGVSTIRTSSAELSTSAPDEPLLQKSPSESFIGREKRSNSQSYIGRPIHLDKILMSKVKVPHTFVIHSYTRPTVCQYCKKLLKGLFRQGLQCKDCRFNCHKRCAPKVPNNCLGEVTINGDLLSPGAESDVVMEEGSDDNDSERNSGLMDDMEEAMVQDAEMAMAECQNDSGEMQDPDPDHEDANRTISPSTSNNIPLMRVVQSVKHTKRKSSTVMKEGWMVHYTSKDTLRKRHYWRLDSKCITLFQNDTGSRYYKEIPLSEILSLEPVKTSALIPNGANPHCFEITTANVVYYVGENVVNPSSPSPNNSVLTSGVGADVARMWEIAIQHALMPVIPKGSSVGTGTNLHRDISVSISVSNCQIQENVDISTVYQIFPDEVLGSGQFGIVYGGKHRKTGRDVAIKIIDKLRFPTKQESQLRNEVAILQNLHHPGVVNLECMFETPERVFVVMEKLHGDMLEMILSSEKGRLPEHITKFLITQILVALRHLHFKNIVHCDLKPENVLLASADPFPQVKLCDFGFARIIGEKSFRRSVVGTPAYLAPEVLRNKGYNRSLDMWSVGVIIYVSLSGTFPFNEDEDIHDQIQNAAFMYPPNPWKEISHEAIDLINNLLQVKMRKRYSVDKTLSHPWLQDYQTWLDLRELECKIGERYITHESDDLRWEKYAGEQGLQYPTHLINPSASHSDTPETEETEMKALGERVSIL

[9] = molecular target: T2, Serine/threonine-protein kinase D1 (Homo sapiens); settings: at 1 µM
[10] = molecular target: T3, Serine/threonine-protein kinase D2 (Homo sapiens) (UniProt Q9BZL6); settings: at 0.1 µM
T3 sequence (whole entry): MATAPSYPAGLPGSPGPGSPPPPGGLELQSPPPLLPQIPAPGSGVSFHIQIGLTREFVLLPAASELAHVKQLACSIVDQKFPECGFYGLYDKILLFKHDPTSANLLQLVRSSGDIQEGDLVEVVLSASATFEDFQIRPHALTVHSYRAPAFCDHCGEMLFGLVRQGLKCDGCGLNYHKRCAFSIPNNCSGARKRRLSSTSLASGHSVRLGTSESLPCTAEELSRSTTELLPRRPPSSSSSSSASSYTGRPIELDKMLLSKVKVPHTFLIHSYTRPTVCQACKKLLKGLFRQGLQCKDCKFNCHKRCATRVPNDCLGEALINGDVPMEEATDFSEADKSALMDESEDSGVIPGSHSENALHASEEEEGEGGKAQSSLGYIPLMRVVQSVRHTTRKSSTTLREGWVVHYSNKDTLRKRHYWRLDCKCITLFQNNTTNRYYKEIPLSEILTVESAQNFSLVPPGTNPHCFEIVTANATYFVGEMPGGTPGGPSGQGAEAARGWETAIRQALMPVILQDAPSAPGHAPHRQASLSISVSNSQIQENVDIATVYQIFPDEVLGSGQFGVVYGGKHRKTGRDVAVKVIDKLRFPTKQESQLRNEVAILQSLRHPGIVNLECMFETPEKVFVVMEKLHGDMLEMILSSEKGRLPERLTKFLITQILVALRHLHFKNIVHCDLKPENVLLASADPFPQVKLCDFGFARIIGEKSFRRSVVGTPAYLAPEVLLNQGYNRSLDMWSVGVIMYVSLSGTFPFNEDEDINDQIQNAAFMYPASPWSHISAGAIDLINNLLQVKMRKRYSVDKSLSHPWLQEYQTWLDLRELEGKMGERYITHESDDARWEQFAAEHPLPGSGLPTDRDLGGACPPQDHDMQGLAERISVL

[11] = molecular target: T3, Serine/threonine-protein kinase D2 (Homo sapiens); settings: at 1 µM
[12] = molecular target: T4, Serine/threonine-protein kinase D3 (Homo sapiens) (UniProt O94806); settings: at 0.1 µM
T4 sequence (whole entry): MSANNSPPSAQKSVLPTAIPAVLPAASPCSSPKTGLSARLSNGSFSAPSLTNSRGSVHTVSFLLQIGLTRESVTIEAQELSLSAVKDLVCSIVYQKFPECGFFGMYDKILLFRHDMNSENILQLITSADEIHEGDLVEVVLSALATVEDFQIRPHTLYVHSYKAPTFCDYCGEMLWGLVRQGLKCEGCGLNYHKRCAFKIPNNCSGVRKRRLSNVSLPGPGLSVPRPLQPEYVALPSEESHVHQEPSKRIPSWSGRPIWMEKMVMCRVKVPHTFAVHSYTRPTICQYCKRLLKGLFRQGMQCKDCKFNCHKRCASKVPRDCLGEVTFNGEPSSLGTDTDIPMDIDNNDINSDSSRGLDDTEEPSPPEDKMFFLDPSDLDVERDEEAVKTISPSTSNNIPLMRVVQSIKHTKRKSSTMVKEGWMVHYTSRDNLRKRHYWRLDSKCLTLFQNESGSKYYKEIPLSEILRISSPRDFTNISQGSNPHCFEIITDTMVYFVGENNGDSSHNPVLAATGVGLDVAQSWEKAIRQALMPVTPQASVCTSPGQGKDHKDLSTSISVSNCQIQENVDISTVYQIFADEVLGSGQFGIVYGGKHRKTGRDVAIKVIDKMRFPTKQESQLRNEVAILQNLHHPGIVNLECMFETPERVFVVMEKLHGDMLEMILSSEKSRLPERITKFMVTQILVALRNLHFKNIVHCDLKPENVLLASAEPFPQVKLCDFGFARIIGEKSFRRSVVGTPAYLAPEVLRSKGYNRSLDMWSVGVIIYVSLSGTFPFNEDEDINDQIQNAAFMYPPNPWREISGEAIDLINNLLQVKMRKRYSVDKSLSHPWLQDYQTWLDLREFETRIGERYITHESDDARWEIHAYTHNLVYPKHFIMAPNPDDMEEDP

[13] = molecular target: T4, Serine/threonine-protein kinase D3 (Homo sapiens); settings: at 1 µM
[14] = molecular target: T5, cGMP-dependent protein kinase 1 (Homo sapiens) (UniProt Q13976); settings: at 0.1 µM
T5 sequence (whole entry): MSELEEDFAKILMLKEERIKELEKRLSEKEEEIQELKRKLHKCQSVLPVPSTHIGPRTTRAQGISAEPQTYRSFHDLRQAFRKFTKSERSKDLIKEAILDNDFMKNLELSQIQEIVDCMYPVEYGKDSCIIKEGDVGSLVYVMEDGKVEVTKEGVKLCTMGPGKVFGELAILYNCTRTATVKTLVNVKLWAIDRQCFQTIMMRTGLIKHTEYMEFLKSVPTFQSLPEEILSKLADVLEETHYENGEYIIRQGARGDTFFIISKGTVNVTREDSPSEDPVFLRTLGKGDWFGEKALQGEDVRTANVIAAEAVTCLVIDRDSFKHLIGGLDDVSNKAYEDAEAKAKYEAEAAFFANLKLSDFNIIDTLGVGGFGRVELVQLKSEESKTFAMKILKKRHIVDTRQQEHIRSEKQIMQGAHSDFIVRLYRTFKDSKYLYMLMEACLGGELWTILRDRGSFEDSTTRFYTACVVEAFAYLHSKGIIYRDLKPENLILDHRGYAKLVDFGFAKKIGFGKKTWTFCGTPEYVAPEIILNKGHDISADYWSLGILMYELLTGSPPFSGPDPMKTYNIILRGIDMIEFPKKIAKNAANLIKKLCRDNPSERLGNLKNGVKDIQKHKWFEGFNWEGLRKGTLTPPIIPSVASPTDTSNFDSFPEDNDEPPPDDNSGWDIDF

[15] = molecular target: T5, cGMP-dependent protein kinase 1 (Homo sapiens); settings: at 1 µM
[16] = molecular target: T6, cGMP-dependent protein kinase 2 (Homo sapiens) (UniProt Q13237); settings: at 0.1 µM
T6 sequence (whole entry): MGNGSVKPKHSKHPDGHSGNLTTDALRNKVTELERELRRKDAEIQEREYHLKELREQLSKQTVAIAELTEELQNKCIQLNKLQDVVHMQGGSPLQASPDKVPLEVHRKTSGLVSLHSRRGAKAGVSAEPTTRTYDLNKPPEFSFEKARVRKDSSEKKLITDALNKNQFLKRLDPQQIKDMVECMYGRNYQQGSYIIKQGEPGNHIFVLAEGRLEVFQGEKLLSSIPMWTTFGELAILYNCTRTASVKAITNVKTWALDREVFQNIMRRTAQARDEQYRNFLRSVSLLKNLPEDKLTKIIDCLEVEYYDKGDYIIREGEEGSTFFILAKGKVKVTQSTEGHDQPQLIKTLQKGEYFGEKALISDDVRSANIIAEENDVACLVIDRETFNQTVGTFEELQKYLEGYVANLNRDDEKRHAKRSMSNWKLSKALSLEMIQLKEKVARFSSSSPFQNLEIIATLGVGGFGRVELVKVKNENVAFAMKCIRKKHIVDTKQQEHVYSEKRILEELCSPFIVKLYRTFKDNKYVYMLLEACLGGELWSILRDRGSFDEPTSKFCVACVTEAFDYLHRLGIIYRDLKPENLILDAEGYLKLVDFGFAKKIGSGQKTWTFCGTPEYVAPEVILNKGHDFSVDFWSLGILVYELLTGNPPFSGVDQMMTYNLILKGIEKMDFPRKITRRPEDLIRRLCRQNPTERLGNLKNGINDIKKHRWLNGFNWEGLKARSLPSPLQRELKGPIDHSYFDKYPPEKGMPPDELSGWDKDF

[17] = molecular target: T6, cGMP-dependent protein kinase 2 (Homo sapiens); settings: at 1 µM
[18] = molecular target: T7, cAMP-dependent protein kinase catalytic subunit PRKX (Homo sapiens) (UniProt P51817); settings: at 0.1 µM
T7 sequence (whole entry): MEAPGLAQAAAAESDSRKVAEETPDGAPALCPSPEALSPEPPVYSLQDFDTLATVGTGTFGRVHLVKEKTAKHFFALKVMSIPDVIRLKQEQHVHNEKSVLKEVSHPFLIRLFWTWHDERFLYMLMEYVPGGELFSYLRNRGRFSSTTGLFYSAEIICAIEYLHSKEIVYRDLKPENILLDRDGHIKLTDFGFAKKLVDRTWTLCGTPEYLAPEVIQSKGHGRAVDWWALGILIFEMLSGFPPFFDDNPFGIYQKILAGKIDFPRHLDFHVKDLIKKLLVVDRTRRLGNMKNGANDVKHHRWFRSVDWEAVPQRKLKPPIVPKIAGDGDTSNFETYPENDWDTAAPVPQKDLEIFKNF

[19] = molecular target: T7, cAMP-dependent protein kinase catalytic subunit PRKX (Homo sapiens); settings: at 1 µM
[20] = molecular target: Rho-associated protein kinase 1 (Homo sapiens) (UniProt Q13464); settings: at 0.1 µM;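 note: values are mean percent inhibition of ROCK1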
Chain of Rho-associated protein kinase 1 (Homo sapiens) (Q13464 2-1354 limits assumed): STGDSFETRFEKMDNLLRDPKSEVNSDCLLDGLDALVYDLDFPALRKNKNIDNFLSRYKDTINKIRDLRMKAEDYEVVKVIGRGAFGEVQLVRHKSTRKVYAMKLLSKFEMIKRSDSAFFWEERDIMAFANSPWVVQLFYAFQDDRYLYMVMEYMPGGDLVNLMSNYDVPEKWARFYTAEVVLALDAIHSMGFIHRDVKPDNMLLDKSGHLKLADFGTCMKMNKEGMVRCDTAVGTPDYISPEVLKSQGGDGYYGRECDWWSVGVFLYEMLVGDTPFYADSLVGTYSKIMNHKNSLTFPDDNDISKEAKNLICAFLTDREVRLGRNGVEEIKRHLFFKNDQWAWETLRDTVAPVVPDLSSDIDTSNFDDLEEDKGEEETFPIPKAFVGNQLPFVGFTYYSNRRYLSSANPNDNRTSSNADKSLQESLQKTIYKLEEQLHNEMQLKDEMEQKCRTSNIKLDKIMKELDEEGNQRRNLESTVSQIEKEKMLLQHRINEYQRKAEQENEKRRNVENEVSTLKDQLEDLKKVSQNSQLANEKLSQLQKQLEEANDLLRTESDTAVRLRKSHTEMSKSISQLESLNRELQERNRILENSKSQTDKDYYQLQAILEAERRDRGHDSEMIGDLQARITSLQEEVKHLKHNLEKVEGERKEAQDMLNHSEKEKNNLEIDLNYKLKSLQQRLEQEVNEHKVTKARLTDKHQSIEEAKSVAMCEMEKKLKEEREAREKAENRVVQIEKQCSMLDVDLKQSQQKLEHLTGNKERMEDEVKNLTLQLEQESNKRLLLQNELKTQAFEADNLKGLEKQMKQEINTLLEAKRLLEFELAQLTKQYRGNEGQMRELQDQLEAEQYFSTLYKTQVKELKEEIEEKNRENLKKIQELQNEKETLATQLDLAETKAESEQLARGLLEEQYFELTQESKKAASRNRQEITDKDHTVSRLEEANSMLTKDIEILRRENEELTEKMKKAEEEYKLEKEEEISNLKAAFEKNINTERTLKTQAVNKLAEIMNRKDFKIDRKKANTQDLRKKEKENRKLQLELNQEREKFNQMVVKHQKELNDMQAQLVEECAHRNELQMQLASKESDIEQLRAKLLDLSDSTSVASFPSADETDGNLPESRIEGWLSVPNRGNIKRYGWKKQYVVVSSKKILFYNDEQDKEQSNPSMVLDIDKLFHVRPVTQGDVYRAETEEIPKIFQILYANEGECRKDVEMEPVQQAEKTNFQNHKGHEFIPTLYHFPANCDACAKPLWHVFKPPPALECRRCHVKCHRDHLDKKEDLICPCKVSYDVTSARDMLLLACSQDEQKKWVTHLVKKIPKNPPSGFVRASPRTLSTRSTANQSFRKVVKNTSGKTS

SMILES | inhibition [1] [%] | inhibition [2] [%] | inhibition [3] [%] | inhibition [4] [%] | inhibition [5] [%] | inhibition [6] [%] | inhibition [7] [%] | inhibition [8] [%] | inhibition [9] [%] | inhibition [10] [%] | inhibition [11] [%] | inhibition [12] [%] | inhibition [13] [%] | inhibition [14] [%] | inhibition [15] [%] | inhibition [16] [%] | inhibition [17] [%] | inhibition [18] [%] | inhibition [19] [%] | inhibition [20] [%]
NS(=O)(=O)c1cccc(Nc2cc(-c3ccc(F)cc3)n[nH]2)c1 | 2.43 | 1.19 | 0.46 | 3.52 | 8.77 | 1.7 | 3.53 | -0.81 | 4.04 | 2.47 | 3.29 | 2.9 | 3.78 | 2.36 | 5.63 | 4.45 | 6.86 | 6.02 | 9.4 | 1.22
O=C(Nc1ccc(Oc2ccc3[nH]c(NC(=O)c4ccco4)nc3c2)cc1)Nc1cc(C(F)(F)F)ccc1F | 2.22 | 0.86 | -0.83 | -0.73 | 1.78 | 0.05 | 1.61 | -3.35 | -2.46 | -3.46 | -1.48 | -3.15 | -1.16 | 1.18 | 4.28 | 1.74 | 4.38 | 4 | 4.61 | 3.36
COc1cccc(-n2nc(C)c3c(N/N=C(\C)c4ccncc4)ncnc32)c1 | -0.03 | -1.18 | -0.8 | -0.03 | -0.11 | 0.75 | 0.46 | 0.01 | 0.3 | 0.82 | -1.17 | -0.64 | 0.59 | 0.03 | 0.55 | 0.35 | -0.19 | -0.2 | -1.17 | -1.53

From ChEMBL document CHEMBL1961873, “Compounds: GSK PKIS; Assays: Nanosyn kinase panel” (2012)
